# PubChem BioAssay AID1159580 (chemical genetic matrix, 2015)
# Among all 5,500 compounds or so, about 2,000 (36%) were called active. Another 18% or so got no clear call; they are omitted. The list shows a part of the results. Values without a mark were called inactive. No stated cut-off is given here; in the data, active means normalized growth mostly below about 0.91 (no sharp cut-off); inconclusive means no clear call, values can overlap the other calls; inactive means mostly above about 0.92.
# Assay: chemical genetic growth profiling, strain panel (AID 1159580);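 further: tested at 20 µM; growth read once vehicle control cultures reached saturation at 30 °C; 1 = growth at the plate median or of vehicle wells; lower values mean less growth of the strain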
# Conditions: growth OD
smiles,measurement,setting,value
CO[C@]12C[C@@H](COC(=O)c3cncc(Br)c3)CN(C)[C@@H]1Cc1cn(C)c3cccc2c13,normalized growth,"S. cerevisiae deletion strains, locus YJR075W, strain HOC1, active compounds read low",0.994
same,normalized growth,"S. cerevisiae deletion strains, locus YKL009W, strain mrt4, active compounds read low",0.968
same,normalized growth,"S. cerevisiae deletion strains, locus YKL068W, active compounds read low",0.997
same,normalized growth,"S. cerevisiae deletion strains, locus YKL085W, strain MDH1 (second series), active compounds read low",0.995
same,normalized growth,"S. cerevisiae deletion strains, locus YKL085W, strain MDH1, active compounds read low",0.995
same,normalized growth,"S. cerevisiae deletion strains, locus YKL160W, strain elf1, active compounds read low",0.984
same,normalized growth,"S. cerevisiae deletion strains, locus YKL190W, strain CNB1, active compounds read low",0.999
same,normalized growth,"S. cerevisiae deletion strains, locus YKR001C, strain vps1, active compounds read low",1.02
same,normalized growth,"S. cerevisiae deletion strains, locus YKR026C, strain gcn3, active compounds read low",1.03
same,normalized growth,"S. cerevisiae deletion strains, locus YKR091W, strain srl3, active compounds read low",0.981
same,normalized growth,"S. cerevisiae deletion strains, locus YLL001W, strain dnm1, active compounds read low",0.965
same,normalized growth,"S. cerevisiae deletion strains, locus YLL026W, active compounds read low",0.989
same,normalized growth,"S. cerevisiae deletion strains, locus YLL041C, strain sdh2, active compounds read low",0.998
same,normalized growth,"S. cerevisiae deletion strains, locus YLR027C, strain aat2, active compounds read low",0.964
same,normalized growth,"S. cerevisiae deletion strains, locus YLR039C, strain RIC1, active compounds read low",1.34 [resistant] (active)
same,normalized growth,"S. cerevisiae deletion strains, locus YLR058C, strain SHM2, active compounds read low",1
same,normalized growth,"S. cerevisiae deletion strains, locus YLR102C, strain apc9, active compounds read low",1.01
same,normalized growth,"S. cerevisiae deletion strains, locus YLR113W, strain HOG1, active compounds read low",0.954
same,normalized growth,"S. cerevisiae deletion strains, locus YLR221C, strain rsa3, active compounds read low",0.973
same,normalized growth,"S. cerevisiae deletion strains, locus YLR258W, strain gsy2, active compounds read low",0.997
same,normalized growth,"S. cerevisiae deletion strains, locus YLR262C, strain YPT6 (second series), active compounds read low",1.07
same,normalized growth,"S. cerevisiae deletion strains, locus YLR262C, strain YPT6, active compounds read low",1.45 [resistant] (active)
same,normalized growth,"S. cerevisiae deletion strains, locus YLR268W, strain sec22, active compounds read low",1.01
same,normalized growth,"S. cerevisiae deletion strains, locus YLR320W, strain mms22, active compounds read low",0.983
same,normalized growth,"S. cerevisiae deletion strains, locus YLR330W, strain CHS5, active compounds read low",1.01
same,normalized growth,"S. cerevisiae deletion strains, locus YLR342W, strain FKS1 (second series), active compounds read low",0.968
same,normalized growth,"S. cerevisiae deletion strains, locus YLR342W, strain FKS1, active compounds read low",0.975
same,normalized growth,"S. cerevisiae deletion strains, locus YLR357W, strain rsc2, active compounds read low",0.969
same,normalized growth,"S. cerevisiae deletion strains, locus YLR370C, strain arc18, active compounds read low",0.985
same,normalized growth,"S. cerevisiae deletion strains, locus YLR371W, strain rom2, active compounds read low",1.01
same,normalized growth,"S. cerevisiae deletion strains, locus YLR384C, strain iki3, active compounds read low",0.991
same,normalized growth,"S. cerevisiae deletion strains, locus YLR418C, strain cdc73, active compounds read low",1.03
same,normalized growth,"S. cerevisiae deletion strains, locus YML016C, strain PPZ1, active compounds read low",1.01
same,normalized growth,"S. cerevisiae deletion strains, locus YML032C, strain rad52, active compounds read low",1.01
same,normalized growth,"S. cerevisiae deletion strains, locus YML120C, strain ndi1, active compounds read low",0.993
same,normalized growth,"S. cerevisiae deletion strains, locus YML124C, strain tub3, active compounds read low",1.01
same,normalized growth,"S. cerevisiae deletion strains, locus YMR058W, strain fet3, active compounds read low",0.992
same,normalized growth,"S. cerevisiae deletion strains, locus YMR078C, strain ctf18, active compounds read low",1
same,normalized growth,"S. cerevisiae deletion strains, locus YMR125W, strain sto1, active compounds read low",0.977
same,normalized growth,"S. cerevisiae deletion strains, locus YMR129W, active compounds read low",0.977
same,normalized growth,"S. cerevisiae deletion strains, locus YMR205C, strain PFK2, active compounds read low",0.977
same,normalized growth,"S. cerevisiae deletion strains, locus YMR223W, strain ubp8, active compounds read low",0.984
same,normalized growth,"S. cerevisiae deletion strains, locus YMR231W, strain pep5, active compounds read low",0.997
same,normalized growth,"S. cerevisiae deletion strains, locus YMR263W, strain SAP30, active compounds read low",0.997
same,normalized growth,"S. cerevisiae deletion strains, locus YMR307W, strain GAS1, active compounds read low",1.08
same,normalized growth,"S. cerevisiae deletion strains, locus YNL067W, strain RPL9B, active compounds read low",0.985
same,normalized growth,"S. cerevisiae deletion strains, locus YNL071W, strain lat1, active compounds read low",0.944
same,normalized growth,"S. cerevisiae deletion strains, locus YNL128W, strain TEP1, active compounds read low",1.01
same,normalized growth,"S. cerevisiae deletion strains, locus YNL153C, strain GIM3, active compounds read low",0.99
same,normalized growth,"S. cerevisiae deletion strains, locus YNL183C, strain NPR1, active compounds read low",0.912
same,normalized growth,"S. cerevisiae deletion strains, locus YNL209W, strain ssb2, active compounds read low",0.996
same,normalized growth,"S. cerevisiae deletion strains, locus YNL233W, strain BNI4, active compounds read low",0.997
same,normalized growth,"S. cerevisiae deletion strains, locus YNL248C, strain rpa49, active compounds read low",0.934
same,normalized growth,"S. cerevisiae deletion strains, locus YNL250W, strain rad50, active compounds read low",1
same,normalized growth,"S. cerevisiae deletion strains, locus YNL271C, strain bni1, active compounds read low",1.01
same,normalized growth,"S. cerevisiae deletion strains, locus YNL298W, strain CLA4, active compounds read low",1.01
same,normalized growth,"S. cerevisiae deletion strains, locus YNL307C, strain MCK1, active compounds read low",0.975
same,normalized growth,"S. cerevisiae deletion strains, locus YNL322C, strain KRE1 (second series), active compounds read low",0.985
same,normalized growth,"S. cerevisiae deletion strains, locus YNL322C, strain KRE1, active compounds read low",1
same,normalized growth,"S. cerevisiae deletion strains, locus YNR049C, strain mso1, active compounds read low",0.993
same,normalized growth,"S. cerevisiae deletion strains, locus YNR052C, strain pop2, active compounds read low",1
same,normalized growth,"S. cerevisiae deletion strains, locus YOL006C, strain TOP1, active compounds read low",1.06
same,normalized growth,"S. cerevisiae deletion strains, locus YOL012C, strain htz1",1.03
same,normalized growth,"S. cerevisiae deletion strains, locus YOL147C, strain pex11, active compounds read low",1.01
same,normalized growth,"S. cerevisiae deletion strains, locus YOR001W, strain rrp6, active compounds read low",0.972
same,normalized growth,"S. cerevisiae deletion strains, locus YOR061W, strain CKA2, active compounds read low",1
same,normalized growth,"S. cerevisiae deletion strains, locus YOR069W, strain VPS5, active compounds read low",1
same,normalized growth,"S. cerevisiae deletion strains, locus YOR070C, strain gyp1, active compounds read low",0.994
same,normalized growth,"S. cerevisiae deletion strains, locus YOR080W, strain dia2, active compounds read low",0.983
same,normalized growth,"S. cerevisiae deletion strains, locus YOR083W, strain WHI5, active compounds read low",0.978
same,normalized growth,"S. cerevisiae deletion strains, locus YOR106W, strain vam3, active compounds read low",0.968
same,normalized growth,"S. cerevisiae deletion strains, locus YOR136W, strain idh2, active compounds read low",0.992
same,normalized growth,"S. cerevisiae deletion strains, locus YOR144C, strain elg1, active compounds read low",1.01
same,normalized growth,"S. cerevisiae deletion strains, locus YOR184W, strain ser1, active compounds read low",0.988
same,normalized growth,"S. cerevisiae deletion strains, locus YOR231W, strain MKK1, active compounds read low",0.983
same,normalized growth,"S. cerevisiae deletion strains, locus YOR265W, strain rbl2, active compounds read low",0.987
same,normalized growth,"S. cerevisiae deletion strains, locus YOR270C, strain vph1, active compounds read low",1.01
same,normalized growth,"S. cerevisiae deletion strains, locus YOR290C, strain snf2, active compounds read low",0.982
same,normalized growth,"S. cerevisiae deletion strains, locus YOR316C, strain cot1, active compounds read low",1
same,normalized growth,"S. cerevisiae deletion strains, locus YPL051W, strain arl3, active compounds read low",0.97
same,normalized growth,"S. cerevisiae deletion strains, locus YPL055C, strain LGE1, active compounds read low",0.977
same,normalized growth,"S. cerevisiae deletion strains, locus YPL078C, strain atp4, active compounds read low",0.975
same,normalized growth,"S. cerevisiae deletion strains, locus YPL106C, strain sse1, active compounds read low",1.01
same,normalized growth,"S. cerevisiae deletion strains, locus YPL240C, strain hsp82, active compounds read low",1.02
same,normalized growth,"S. cerevisiae deletion strains, locus YPL241C, strain CIN2, active compounds read low",0.999
same,normalized growth,"S. cerevisiae deletion strains, locus YPL256C, strain CLN2, active compounds read low",0.972
same,normalized growth,"S. cerevisiae deletion strains, locus YPR119W, strain clb2, active compounds read low",1.01
same,normalized growth,"S. cerevisiae deletion strains, locus YPR141C, strain kar3, active compounds read low",1.01
same,normalized growth,"S. cerevisiae deletion strains, locus YPR163C, strain tif3, active compounds read low",1.02
same,normalized growth,"S. cerevisiae deletion strains, locus YPR167C, strain met16, active compounds read low",1.01
same,normalized growth,"S. cerevisiae deletion strains, strain wtn01, active compounds read low",1.02
same,normalized growth,"S. cerevisiae strains, strain wild type, active compounds read low",0.993
